Test results as given in PubChem BioAssay AID492947 (National Center for Advancing Translational Sciences (NCATS), 2010).
Among all 330,000 compounds or so, about 80 (0.02%) were called active. Calls follow the shape of the dose curve; as a rule, active = well fitted activation curve with a large enough effect; inconclusive = small, poorly fitted or top-dose-only effect; inactive = flat fitted curve, though single readings scatter. Only a selection was taken, and actives are over-represented in it overall. Square brackets hold non-standard residues; d marks the D form. Peptide text beside a SMILES is read from it. * marks the point of attachment. PhAc = O=C(Cc1ccccc1)*

Each compound was assayed against Beta-2 adrenergic receptor (Homo sapiens) (UniProt P07550) (assay: qHTS assay of beta-arrestin-biased ligands of beta2-adrenergic receptor). Settings: beta-arrestin recruitment to beta2AR, cell-based reporter; series mostly up to 46.1 µM.
Beta-2 adrenergic receptor (Homo sapiens), sequence (P07550 whole entry, looked up): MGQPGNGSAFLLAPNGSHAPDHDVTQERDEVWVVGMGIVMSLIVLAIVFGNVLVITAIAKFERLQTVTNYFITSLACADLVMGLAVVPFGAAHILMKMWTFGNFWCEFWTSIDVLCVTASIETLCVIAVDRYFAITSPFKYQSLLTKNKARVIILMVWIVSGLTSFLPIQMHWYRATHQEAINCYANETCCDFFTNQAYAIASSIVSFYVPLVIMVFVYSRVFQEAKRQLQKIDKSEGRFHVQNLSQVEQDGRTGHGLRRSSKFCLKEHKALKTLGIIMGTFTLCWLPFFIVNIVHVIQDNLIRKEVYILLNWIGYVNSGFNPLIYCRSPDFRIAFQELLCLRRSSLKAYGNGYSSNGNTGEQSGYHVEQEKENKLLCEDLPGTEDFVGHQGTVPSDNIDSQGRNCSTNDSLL
From the text: NIH Molecular Libraries Probe Production Network [MLPCN]
NIH Chemical Genomics Center [NCGC]
PI: Bryan Roth and Bob Lefkowitz
The concept of biased agonism is an emerging concept of molecular pharmacology which proposes that seven transmembrane receptors (7TMRs) or G protein-coupled receptors (GPCRs), exist in multiple signaling conformations and complexes and that ligands (either agonists or antagonists) can induce signaling biased responses for distinct signal transduction cascades.
Furthermore, accumulating evidence over the last decade has drawn attention to a novel function of beta-arrestins as signal transducers that scaffold various signaling molecules upon activation of 7TMRs. […] This beta-arrestin-biased signaling presumably leads to distinct physiological outcomes from those by G protein activation.
Additionally, the active receptor conformations which […] on this beta-arrestin signaling are likely different from those activating G protein signaling
The goal of this screening project will be to discover and optimize novel beta-arrestin-biased ligands for beta2-AR signaling. A luminescent cell-based assay for beta2-AR-mediated agonism, known as the Tango assay, has been validated in which ligand binding of a recombinant beta2-AR and subsequent recruitment of a recombinant beta-arrestin lead to the release of the transcriptional activator tTA, which upregulates transcription of a tTA-responsive luciferase gene. […] Compounds were screened as a concentration-titration series that ranged from 46 microM to 0.6 nM.
NCGC Assay Protocol Summary:
Tango cells were dispensed into white, solid, tissue-culture-treated 1536-well plates at 1500 cells/well in DMEM, containing 1% fetal bovine serum (FBS). Then, 23 nL of compounds or DMSO were delivered to each well using a pin tool. Plates were incubated at 37 degrees C, 5% CO2 for 18 hr. Then 2.5 uL luminescent substrate mix (in-house prepared: 150 mM Tris-Cl, pH 7.6, 3 mM MgCl2, 1% Triton X-100, 5 mM DTT, 0.5 mM CoA, 0.15 mM ATP, 0.44 mM D-luciferin, final concentrations) was added to each well. Plates were then incubated for 15 minutes at room temperature, and subsequently measured on a ViewLux plate reader for luminescent signal using a clear filter with a 10 second exposure and 2x binning. The %Activity was determined from the corrected luminescence values.
Concentration-response curves were fitted to the signals arising from the resulting luminescence. The concentration-effect curves were then classified based on curve quality (r2), response magnitude and degree of measured activity, and compounds were subsequently categorized based on their curve class.
Keywords: biased agonism, beta2-AR, beta-arrestin, GPCR, 7TMR, Tango, luminescence, MLSMR, MLPCN, NIH Roadmap, qHTS, NCGC
Also: nearly all actives have a fitted effect of over 65% in size.
Potency is read from the fitted curve at half-maximal effect.

Potency, inactive:
O=S(=O)(O)CCN1CCOCC1
O=S(=O)(Cc1ccccc1)c1nc2ccccc2n1Cc1ccccn1
Cc1ccc(S(=O)(=O)N2CCN(C(=O)CCC(=O)NC3CCCc4ccccc43)CC2)cc1 (stereo not drawn)
COc1ccc(S(=O)(=O)N(C)CC(=O)N2CCCC2)cc1Cl
Cc1nnc(SCC(=O)Nc2ccc(S(=O)(=O)Nc3ccc(Cl)nn3)cc2)s1
COc1cc(C)c(C(C)C)cc1S(=O)(=O)n1ccnc1
CCN1CCCC1CNC(=O)Cn1cnc2ccc(S(=O)(=O)N3CCC(C)CC3)cc2c1=O (stereo not drawn)
CCC(C)NC(=O)c1nn(C)c(=O)c2ccccc12 (stereo not drawn)
COC(=O)c1ccc(-c2c(-c3ccccc3)ncc3cc(OC)c(OC)cc23)cc1
CC1(c2ccc(Cl)cc2Cl)NC(=O)N(CC(=O)Nc2cccnc2Cl)C1=O (stereo not drawn)
CC1(C)CC(N(Cc2ccccc2)C(=O)Cc2ccccc2)CCO1 (stereo not drawn)
O=C(COc1ccccc1Cl)Nc1ccc(C(=O)c2ccc(C(=O)O)cc2)cc1
C[C@H](CO)N1C[C@H](C)[C@@H](CN(C)C(=O)Nc2ccc3c(c2)OCO3)Oc2c(cccc2N(C)C)C1=O
CC1(C)O[C@H]2CC(=O)OCC23[C@H]2CC[C@@]4(C)[C@H](c5ccoc5)OC(=O)[C@H]5O[C@]54[C@]2(C)C(=O)C[C@@H]13 (stereo partly drawn)
COc1ccc2c(c1)CCc1cn3ncc(C#N)c3nc1-2
Cc1ccc(C(C(=O)NCC2CCCO2)N(C(=O)c2snc(C(N)=O)c2N)c2ccc(C(C)C)cc2)o1 (stereo not drawn)
CCOc1ccc(N(CC(=O)NCCc2ccc(F)cc2)S(=O)(=O)c2ccccc2)cc1
COC(=O)c1sc(SC)c(S(=O)(=O)C(C)C)c1N/N=C(\C#N)S(=O)(=O)c1ccccn1
Cc1ccc(NC(=O)CS(=O)CC(=O)N(c2ccccc2)C(C)C(=O)NC2CCCC2)cc1 (stereo not drawn)
COc1ccc(NC(=O)Cn2c(-c3ccc(OC)cc3)cn(-c3ccc(C)cc3)c2=O)cc1
CC1CCN(c2oc(-c3ccccc3F)nc2C#N)CC1
CC(=O)Nc1ccc(S(=O)(=O)Nc2ccc(-c3ccc4nnc(C)n4n3)cc2)cc1
CCn1cc(C(=O)Nc2cc(C)ccc2C)c(=O)c2ccc(C)nc21
Cc1nc2ccc(NC(=O)C3CCCCC3)cc2s1
CC(C)[C@H](NC(=O)c1ccc(F)cc1)C(=O)OCC(=O)NC(=O)c1cccn1C
Cc1ccccc1-n1nc(C)c2c1N=C1C(Cl)=CC(Cl)=CN1C2c1ccc(C(=O)O)cc1 (stereo not drawn)
COc1cc(NC(=O)c2ccc(-c3csc(C)n3)cc2)c(OC)cc1Cl
CCOC(=O)c1sc(N)c(C#N)c1COC(=O)C1=COCCO1
Cc1cccc(C(=O)NNC(=O)CSc2nnc(C(C)C)n2C)c1
O=C(COC(=O)Cc1ccc(Br)cc1)Nc1ccc(N2CCOCC2)cc1
CC(C)OCCCNC(=O)c1ccc(C2SCC(=O)N2Cc2ccco2)cc1 (stereo not drawn)
CC(C)(C)CC(C)(C)NCC(O)COCCOc1ccc(Br)cc1 (stereo not drawn)
CCCOC1CCCN(C(=O)c2cc(COc3cncc(Cl)c3)on2)C1 (stereo not drawn)
Cc1ccc(CN2CCN(Cc3ccc(OCCO)cc3)CC2CCO)o1 (stereo not drawn)
CC(C(=O)N1CCOCC1)N1c2cccc3cccc(c23)S1(=O)=O (stereo not drawn)
O=C(CCn1nnnc1CN1CCOCC1)N1CCC(c2ccccc2Cl)C1 (stereo not drawn)
CC1CN(CCCOc2ccccc2-c2ccccc2)CC(C)O1 (stereo not drawn)
O=C(O)c1cccnc1Sc1ncnc2sc3c(c12)CCC3
Cc1cc(OCCOc2cccc3cccnc23)c(C)cc1Cl
COc1ccc(CC(=O)NCc2nnc(SCC(=O)Nc3ncc(C)s3)n2C)cc1
CCOC(=O)N1CCC(NC(=O)CCc2cn(C)c3ccccc23)CC1
O=C(COc1ccc(Cl)cc1)NCc1nnc(SCC(=O)NCC2CCCO2)o1 (stereo not drawn)
COC(=O)c1sc(NC(=O)COC(=O)C2CCC2)c(C(=O)OC)c1C
CC1(C)CC(=O)C(C=NCc2cccnc2)=C(O)C1
Cc1nn(-c2ccccc2)c2sc(C(=O)N(Cc3ccco3)C(C)C(=O)NC(C)(C)C)cc12 (stereo not drawn)
CCOC(=O)c1c(NC(=O)Cn2nc(C(F)(F)F)cc2C)sc2c1CCC2
CCCOc1ccc(C2=CSC3=NCCN23)cc1Cl
O=C(CCNC(=O)c1ccccc1Cl)NN=Cc1ccco1
C=CCn1c(SCC(=O)NC23CC4CC(CC(C4)C2)C3)nc(O)cc1=O
Cc1ccc(S(=O)(=O)N(C)CC(=O)NCCc2c[nH]c3ccccc23)cc1
COc1ccc([N+](=O)[O-])cc1NC(=O)C(C)OC(=O)C1c2ccccc2Oc2ccccc21 (stereo not drawn)
CCOC(=O)N1CCN(S(=O)(=O)N2CCCC(C(=O)NCCCN3CCC(C)CC3)C2)CC1 (stereo not drawn)
C/C=C/C(=O)Nc1nnc(C(C)C)s1
CC1CCC2(CC1)NC(=O)N(Cc1nnc(-c3cccs3)o1)C2=O (stereo not drawn)
Cc1ccc(/C=N/NC(=O)CN2CCN(Cc3ccccc3)CC2)s1
CCSc1nc2c(c(=O)[nH]1)C(c1cccnc1)C(C(=O)OC(C)C)=C(C)N2 (stereo not drawn)
CC12C(=O)N(c3ccccc3)C(=O)C1C(c1ccccc1)N1CCCN12 (stereo not drawn)
CCn1c(CC(=O)Nc2ccc(C)cc2)nnc1SCC(=O)Nc1nc(C)cs1
COc1ccccc1N1CC(C(=O)Nc2nnc(SCC(=O)NC(C)C)s2)CC1=O (stereo not drawn)
CCCN1CCN(C(=O)Cn2ncc3ccccc32)CC1
C=CCNC(=S)N/N=C/c1ccc(OCc2ccccc2)cc1
Cc1nn(-c2ccccc2)c(NC(=O)c2cccs2)c(-c2ccc(Cl)cc2)c1=O
CSc1nnc(C2CCCN(CC(=O)Nc3ccccc3N3CCOCC3)C2)n1C(C)C (stereo not drawn)
O=C(Oc1ccc(Br)cc1C(=S)N1CCOCC1)c1cccc([N+](=O)[O-])c1
C/C(=N\NC(=O)c1cc2c(s1)CCC(C)C2)c1cccnc1 (stereo not drawn)
O=C(Nc1ccccc1F)C1C2C=CC3(O2)C1C(=O)N(c1cccnc1)C3C(=O)NC1CCCCC1 (stereo not drawn)
CSCC[C@H](NC(=O)NC1CCCC1)C(=O)O
CC1CC(c2ccccc2)n2nc(NC(=O)c3cccs3)nc2N1 (stereo not drawn)
N#C/C(=C\c1cccnc1)C(=O)Nc1ccc(SC(F)F)cc1
Cc1cc(Cl)ccc1NC(=S)N1CCC(C(N)=O)(N2CCCCC2)CC1
COc1ccc(CNC(=O)C(C)NCc2ccccc2Cl)cc1 (stereo not drawn)
CCN(CC(=O)Nc1ccccc1C(F)(F)F)C(=O)CSCc1c(C)noc1C
O=C(Cc1ccc(Cl)cc1)NC(=S)Nc1ccccc1O
CCO[C@H]1OC(C(=O)N2CCCCCCC2)=C[C@@H](c2ccc(C(F)(F)F)cc2)[C@@H]1CCCO
CCOc1ccc2c(c1)c(=O)c(S(=O)(=O)c1ccc(C)cc1)cn2CC
Cc1ccccc1N1CCN(C2CCCN(C(=O)c3cn4c(C)cccc4n3)C2)CC1 (stereo not drawn)
CCN(c1ccccc1)S(=O)(=O)c1ccc(C(=O)Nc2ccccc2OC)cc1
CCOC(=O)Cc1ncccc1C(=O)Nc1ccc(OC(F)(F)F)cc1
Cc1cc(S(=O)(=O)c2cc3ccc(O)c(C)c3oc2=O)ccc1F
CC(C)CC[n+]1ccn(C2=C([O-])c3ccccc3C(=O)/C2=N\S(=O)(=O)c2ccccc2)c1
Cc1ccc(C2(C)NC(=O)N(CC(=O)N3CC(=O)Nc4ccccc43)C2=O)cc1 (stereo not drawn)
Cc1ccccc1C1=NC(C(F)(F)F)(C(F)(F)F)c2c(n(-c3ccc(F)cc3)c(=O)[nH]c2=O)N1
CNc1nccc(-c2ccc(Cl)cc2)c1C#N
O=C1CSc2ccc(S(=O)(=O)NCc3ccccc3)cc2N1
COc1nc(N=C(N)N)nc2c(C)cccc12
Cn1cc(CCC(=O)NC2CC2)c2ccccc21
COc1ccc(OC)c(NC(=O)c2sc3nc(C)cc(C)c3c2N)c1
O=C(O)C1CCCN1S(=O)(=O)c1ccc2c(c1)CCC2 (stereo not drawn)
O=C(NCCc1ccc(C(F)(F)F)cc1)c1ccc2c(c1)OCO2
CCOc1ccc(C(C)=O)cc1COC(=O)c1cnc(Cl)c(Cl)c1
CCCCOC(=O)Nc1nccs1
CC(C)C[C@@H](NC(=O)[C@H]1CCCN1C(=O)Cc1ccccc1)C(N)=O (PhAc-[dP]-[dL]-NH2)
Cn1c(SCC(=O)N2CCCC2)nnc1-c1cccs1
COc1ccc(Cl)cc1S(=O)(=O)N1CCC(O)(c2ccc(Cl)cc2)CC1
Nc1ccc(Nc2cc(O)c3ncccc3c2)cc1
O=C(Cn1cncn1)N/N=C/c1c2ccccc2cc2ccccc12
Cc1noc(C)c1C(=O)OCC(=O)N1CCN(S(=O)(=O)c2ccc3ccccc3c2)CC1
COc1ccc(/C(O)=C2/C(=O)C(=O)N(CC3CCCO3)C2c2ccc(OC)c(OC)c2)cc1 (stereo not drawn)
Cc1c(Cl)cccc1NC(=O)NCc1ccc(C)n1C
COc1ccc(NC(=O)C2CCC(CNS(=O)(=O)c3csc(C(N)=O)c3)CC2)cc1OC (stereo not drawn)
O=C(Nc1cc(-c2nn(CC(=O)N3CCCCC3)c(=O)c3ccccc23)ccc1N1CCOCC1)c1ccc(Cl)cc1
Cc1cccc(N(C(=O)Cn2nnc(-c3ccc(C)o3)n2)C(C(=O)NC2CCCC2)c2ccncc2)c1 (stereo not drawn)

Potency, active:
C=CCNC(=S)N/N=C/c1ccc(C)s1 5.62 µM
